KDM5B inh: blocks human KDM5B histone demethylase activity; 2.6% of 220,000 active; KDM5B demethylase, FDH-coupled NADH fluorescence (FDH is formaldehyde dehydrogenase); Potency, µM (top dose mostly 57.7 µM), actives largely listed as inhibitors; Q9UGL1; active means well fitted inhibition curve with a large enough effect; inconclusive means small, poorly fitted or top-dose-only effect; inactive means no such curve, though single readings can be large or run the other way; further: nearly all actives have a fitted effect of over 70% in size
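Here, H3K4me3 peptide (12.5 µM in substrate mix) is demethylated by KDM5BΔAP, 200 nM final, after 10 min compound exposure. Formaldehyde product is coupled through FDH (0.25 U/mL in mix) to NADH fluorescence; 30-min ΔRFU feeds dose-response curves.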
IP6K1 inhibitor: inhibitors of human IP6K1 | Q92551 | IP6K1 kinase, ADP-Glo luminescence, 2 h; hits give low values | activity change, % (series mostly up to about 58 µM) | 0.81% of 140,000 active | AID 1645851; in the data active means activity change below about -25%
Target sequence (Q92551 whole entry, looked up): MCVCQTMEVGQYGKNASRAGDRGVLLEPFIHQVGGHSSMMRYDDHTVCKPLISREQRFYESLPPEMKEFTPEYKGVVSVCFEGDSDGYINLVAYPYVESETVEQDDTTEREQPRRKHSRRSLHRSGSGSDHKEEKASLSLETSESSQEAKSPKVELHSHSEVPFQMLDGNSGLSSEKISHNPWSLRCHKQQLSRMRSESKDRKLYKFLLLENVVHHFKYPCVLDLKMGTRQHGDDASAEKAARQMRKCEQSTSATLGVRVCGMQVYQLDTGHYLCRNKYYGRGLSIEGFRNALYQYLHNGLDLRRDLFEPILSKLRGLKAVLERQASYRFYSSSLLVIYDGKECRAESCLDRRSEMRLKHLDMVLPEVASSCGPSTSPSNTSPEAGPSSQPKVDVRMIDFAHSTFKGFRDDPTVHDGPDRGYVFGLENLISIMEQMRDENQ
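ADP-Glo luminescence measures ADP made by human IP6K1 during a 2 h RT reaction with ATP/IP6 (mix at 1.3 mM/130 uM); top library doses 57.5 and 19.1 uM final.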
A number is an active result; 0 = inactive; ? = inconclusive; - = no result given. Only some compounds are listed: those with a hit (about 2.7% of all), similar ones and a draw of the others.

SMILES	KDM5B inh	IP6K1 inhibitor
Cc1ccccc1-n1ccnc1SCC(=O)c1ccc(F)c(F)c1	0	-
COc1cc(OC)c(C(=O)Nc2nnc(C(F)(F)F)s2)cc1OC	0	-
CCOC(=O)c1[nH]ncc1CN1CCOC(Cc2ccc(OC)cc2)C1 (stereo unspecified)	0	0
COc1cc(Cl)ccc1-c1cccc(CCOc2cnc3c(ccn3CC(=O)O)c2)c1	?	0
COCCNC(=O)c1ccc2c(c1)N(C)C(CC(=O)N1CCC(N)CC1)CO2 (stereo unspecified)	28µM	0
COc1ccc(C(=O)N2CCCC(C(=O)N3CCCC3c3nc4ccncc4[nH]3)C2)cc1 (stereo unspecified)	-	0
N#Cc1cccc(-c2cn3c(n2)N(C(=O)c2cnccn2)CCC3)c1	?	0
O=C(Cc1c[nH]c2ncc(-c3ccc(Oc4ccccc4)cc3)cc12)NCc1cccnc1	?	0
COc1ccc(Nc2cc3c(cn2)NCCN(Cc2ccccc2)C3)cc1	?	0
C#CCNC(=O)c1nc(-c2cccc(F)c2)c2cnccn12	35.5µM	0
CCCN1CCN(CCCNC(=O)c2ccc3c(c2)sc2nc(-c4ccc(C)cc4)cn23)CC1	0	0
Cc1noc(C)c1-c1cc(-c2cccc(N3CCOCC3)c2)cn2cncc12	35µM	0
Cn1c(CNC(=O)CCc2ccnc(N3CCCC3)c2)nc2ccccc21	?	0
CC(C)CNc1ccc2c(n1)C(C)(C(=O)NCc1cccnc1)CN(Cc1ccccc1)C2 (stereo unspecified)	?	0
COc1ccc(C(=O)N2CCCN(c3cc(-c4ccccc4)[nH]n3)CC2)cc1F	0	0
Cc1cc(C)c(CNC(=O)c2cc(-c3cnn(C)c3)cc3c2OCCN3C(C)C)c(=O)[nH]1	28µM	0
O=C(O)/C=C/c1cc(Cl)ccc1OCc1ccccc1Br	0	-
Cc1ccc(OCCC2CCN(C(=O)c3ccsc3)C2)cc1 (stereo unspecified)	0	0
O=C(NC1CCC1)c1ccc2nccn2c1	?	0
O=C(NCCc1ccc(Cl)cc1)c1nc(-c2ccc(Cl)nc2)c2cnccn12	?	0
COc1cc(-c2nccc3c(=O)cc(N4CCOCC4)oc23)ccn1	25µM	0
O=C(NCc1cccs1)C1CCCN1c1nc2ncccc2o1 (stereo unspecified)	0	0
CNC(=O)c1cccc2c(C)nnn12	32µM	0
O=C(Cn1nc(-c2ccccc2)ccc1=O)NCCCN1CCOCC1	0	-
CN1CCN(c2cc(=O)c3ccnc(-c4ccc(CO)cc4)c3o2)CC1	35µM	0
SMILES	KDM5B inh	IP6K1 inhibitor
CC(C)S(=O)(=O)N1CCC(Nc2cccnc2)C1 (stereo unspecified)	8.9µM	0
CCOC(=O)COc1cc(O)cc2oc(-c3ccccc3)cc(=O)c12	0	-
CC(C)(C)c1ccc(OCCC(=O)Nc2ccc(N3CCOCC3)cc2)cc1	0	-
Cc1noc(-c2ccn3c(CNC(=O)COc4ccc(F)cc4)nnc3c2)n1	13µM	0
COc1ccc(CNC(=O)C2CC(=O)N(c3n[nH]c4cccc(F)c34)C2)cc1OC (stereo unspecified)	?	0
CCn1cnnc1-c1nn(C)c2c1CN(C(=O)CCC1CCCC1)CC2	22.4µM	0
Cc1ccc(C(=O)N2CCc3c(nc4cc(-c5ccccc5)[nH]n4c3=O)C2)cn1	25µM	0
CNC(=O)c1ccc2c(c1)NC(C)(CNc1ccccc1)CO2 (stereo unspecified)	?	0
COc1ccc(-n2cc(CN3CCN(C)C(C)C3)c(-c3cccc(F)c3)n2)cc1 (stereo unspecified)	25.1µM	0
Cc1nnn2c(C(=O)NCc3ccc(Cl)nc3)cccc12	35µM	0
COC(=O)c1occc1/C=C/C(=O)c1ccc(C#N)cc1	0	-
O=C(NCC1CC1)c1ccc2nnc(-c3ccc(C(F)(F)F)cc3)n2c1	-	0
S=C(NCCCc1ccccc1)Nc1ccc(Br)cc1Cl	0	-
CC(C)n1nc(C(=O)Nc2ccc(S(=O)(=O)N(C)C)cc2)c2ccccc2c1=O	0	-
COC(=O)[C@@H]1Cc2c([nH]c3ccccc23)[C@H]2C[C@@H](NCc3cccnc3)C[C@@H](c3ccc(F)c(F)c3)N21	25µM	0
CC(C)COc1ccc(Nc2ncnc3ccc(Br)cc23)cc1	0	0
COc1ccc(F)cc1-c1cccc(C(=O)NCC(=O)NCc2ccc(C(F)(F)F)cc2)c1	-	0
CN(C)c1ccc(C(=O)N/N=C/c2ccc(Br)s2)cc1	0	-
C#CCN(C)C(=O)[C@@H](C)C1CC[C@@]2(C)Cc3sc(NCCCC)nc3[C@@H](C)[C@@H]2[C@H]1O (stereo partly specified)	?	0
O=C1CC2(CCN(C(=O)C3CCCN3C(=O)Cc3cccc(Cl)c3)CC2)Oc2ccccc2N1 (stereo unspecified)	-	0
Cc1ccc(C(=O)NCCn2ccn3nc(-c4cc(C)ccc4C)cc3c2=O)cc1	0	0
CN1CCN(c2cc(=O)c3ccnc(-c4cccc(CO)c4)c3o2)CC1	28µM	0
CCn1nccc1C(=O)Nc1cccc(-c2nnc3n2CCCC3)c1	0	0
O=C(Nc1ccc(F)cc1)c1ccc2oc(-c3ccnc(Cl)c3)nc2c1	-	0
CCOC(=O)c1sc(-c2ccc(C(F)(F)F)cc2)nc1O	0	-
SMILES	KDM5B inh	IP6K1 inhibitor
COCCN1CCNc2cc(Nc3cccc(N(C)C)c3)ncc2C1	35µM	0
COc1cccc(-c2cn3c(n2)N(C(=O)C2CCCC2)CCC3)c1	?	0
N#Cc1ccc(SCc2ccccc2)cc1SCc1ccccc1	0	-
CN1CC(=O)N(C2CCCCC2)Cc2c(NCCc3ccccc3)ncnc21	-	0
CCc1ccc(N2CC(c3noc(-c4cc(OC)c(OC)c(OC)c4)n3)CC2=O)cc1 (stereo unspecified)	32µM	0
O=C(Nc1ccc2c(c1)CCC2)N1CCc2c(nc3cc(-c4ccccc4)[nH]n3c2=O)C1	11µM	0
Cc1cc(C)c(CNC(=O)c2cc(-c3cnn(C)c3C)cc3c2OCCN3C(C)C)c(=O)[nH]1	?	0
CCOC(=O)[C@@H]1CN(C(=O)COc2ccccc2)[C@H]2c3ccccc3O[C@@H]12	-	0
CC1=C[C@@H](CN(C)CCO)[C@H](C(C)C)C[C@H]1Cc1nnc(-c2ccccc2F)o1	0	0
CC(=O)Nc1ccc(CN2CCCC3(COc4ccccc4C(=O)N3)C2)cc1 (stereo unspecified)	?	0
COc1ccc(NC(=O)CSc2c3c(nc4ccccc24)CCC3)c(OC)c1	0	0
O=C(c1cc(-c2cccc(C(F)(F)F)c2)c2cccn2n1)N1CCCC1	-	0
Cc1ccc(C(=O)NC2CCCN(c3ccc(C(F)(F)F)cn3)C2)cn1 (stereo unspecified)	0	-
CN(C)C(=O)c1ccc2c(c1)NC(C)(CCCCc1ccccc1)CO2 (stereo unspecified)	0	0
COC[C@@H]1CN(c2cnccn2)C[C@H]1C(=O)NCc1ccc(C)c(C)c1	18µM	0
CCN(CC)c1nc2c(c(=O)n(C)c(=O)n2C)n1CC	0	-
COC(=O)[C@@H]1Cc2c([nH]c3ccccc23)[C@H]2C[C@@H](NCCNC(C)=O)C[C@@H](c3ccc(C)cc3)N21	28µM	0
COc1cc(-c2cc3c(nc2OC)nc(CC2CC2)n3C)ccn1	40µM	0
COc1ccc(Nc2ccnc(N3CCC(NC(=O)C4CCCC4)CC3)n2)cc1	-	0
Cc1ccccc1CC(=O)NCc1nnc2cc(-c3nc(C4CC4)no3)ccn12	28µM	0
COCC(=O)N1CCC(N2C(=O)c3c(c(C)nn3-c3ccccc3)C2C)CC1 (stereo unspecified)	-	0
COc1cc(N2CCOCC2)ccc1Nc1ncc(F)c(Nc2ccccc2NS(C)(=O)=O)n1	-	0
Cc1ccc(C(=O)N2CCCC(C(=O)N3CCC(N4CCOC4=O)CC3)C2)cc1 (stereo unspecified)	-	0
C[C@@]1(O)CCN(Cc2ccc(C#N)cc2)C[C@H]1N1CCCC1	?	0
